Source: PubChem
Only some compounds are listed: those with a hit (about 5.9% of all), similar ones and a draw of the others.
FXN GAA850 act – activators of GAA850 frataxin (FXN) promoter | HEK293 lucGAA850 FXN promoter luciferase reporter, 24 h; percent of 10 µM SAHA response | activation, % at 6 µM | 360,000 compounds, 0.56% hits;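 active = activation above the average of all compounds screened plus 3 SD, cutoff fixed separately per campaign, cut at about 7.5% in these data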;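 also: 0% = DMSO wells and 100% = 10 µM SAHA wells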
AHR activator – human AHR activation; P35869; activation, % at 5 µM; 320,000 compounds, 2.5% hits; AHR-responsive luciferase reporter cells, luminescence; AID 2796; in the data active = activation above about 47%;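 also: 0% = vehicle wells and 100% = reference agonist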
HSF-1 act – increases HSF-1 driven luciferase reporter signal; NIH3T3-HGL HSF-1 luciferase reporter, MG132, 8 h; 100% = twice DMSO control signal; AID 504408; 300,000 compounds, 1.7% hits; activation, % at 9 µM;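 active = mean replicate activation of at least 50% with a set share of replicates each reaching 50%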;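 also: 0% = median of the neutral control wells and 100% = twice that signal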
NR0B1 inh – inhibits human nuclear receptor DAX1; inhibition, % at 6.75 µM; 340,000 compounds, 0.99% hits; HEK293 Gal4-DAX1 luciferase reporter, luminescence; P51843;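 active = inhibition above the mean over all tested compounds plus 3 SD, cut at about 4.2% in these data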;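 also: 0% = DAX1-transfected cells with DMSO and 100% = empty-vector control cells with DMSO; inhibition shows as a rise in luminescence from relieved DAX1 repression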
Target sequence (P51843 207-470 limits assumed): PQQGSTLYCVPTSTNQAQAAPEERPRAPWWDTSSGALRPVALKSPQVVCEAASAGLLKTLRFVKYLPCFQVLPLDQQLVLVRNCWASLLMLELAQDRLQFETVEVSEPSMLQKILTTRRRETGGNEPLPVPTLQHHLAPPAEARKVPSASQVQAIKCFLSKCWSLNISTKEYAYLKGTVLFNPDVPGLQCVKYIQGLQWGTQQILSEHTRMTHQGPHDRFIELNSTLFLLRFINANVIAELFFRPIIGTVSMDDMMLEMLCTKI
HSF1 inhib – HSF1 inhibition | NIH3T3-HGL HSE-luciferase, MG132-induced, luminescence 8 h; stronger effect = lower value | activity change, negative = inhibition, % at 7.5 µM (by protocol) | 300,000 compounds, 0.77% hits | AID 2098;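 active = more than half of replicate wells show activity change below -50%, luminescence cut by over half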;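 also: luciferase reports HSF-1 transcriptional activity via heat shock element; 0% = median of DMSO wells and -100% = zero luminescence signal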
HSP90 inh – HSP90 refolding inhibition in rabbit reticulocyte lysate; luciferase refolding luminescence, 3 h; inhibition, % at 5.6 µM; 290,000 compounds, 0.91% hits; AID 1789;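 active = inhibition above the screen-wide mean plus 3 SD, computed separately per campaign, cut at about 16% in these data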;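 also: 0% = DMSO wells and 100% = 60 µM geldanamycin wells; inhibitors lower the luminescence because luciferase stays unfolded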
Starred values were filed as active, the others as inactive; ? = inconclusive; · = no result given.

SMILES | FXN GAA850 act | AHR activator | HSF-1 act | NR0B1 inh | HSF1 inhib | HSP90 inh
Cc1cc(NC(=O)C(C)SCC(=O)Nc2ccc(SC(F)F)cc2)no1 (stereo not given) | 0 | 3 | 11 | 1 | 5 | -4
Cn1c(SCC(=O)Nc2ccccc2)nc2c([nH]c3ccccc32)c1=O | -2 | 53* | 17 | 0 | -3 | -1
Cc1cccc(NC(=S)/N=C(\N)Nc2nc(C)c3ccccc3n2)c1 | -1 | 69* | 12 | -1 | 3 | -3
CCOP(=O)(NC(c1ccccc1)c1nc2ccccc2[nH]c1=O)OCC (stereo not given) | 2 | 5 | -1 | -1 | -5 | 0
Cc1cc2c(cc1C)C(c1cccc([N+](=O)[O-])c1)CC(=O)N2 (stereo not given) | -1 | 5 | 63* | -1 | 33 | -1
CC(C)C(=O)Nc1cccc(NC(=O)c2cccc([N+](=O)[O-])c2)c1 | -2 | 7 | -12 | 5.5* | -3 | 2
COc1cc2ncnc(NCc3ccc4c(c3)OCO4)c2cc1OC | 2 | 63* | 2 | 0 | 2 | 2
COc1ccc(C2(CNC(=O)c3ccc(Br)o3)CCOCC2)cc1 | 0 | 14 | 15 | -1 | 1 | 2
COC(=O)c1sc(N2CCCCC2)c(C#N)c1N | -1 | 6 | -1 | -1 | 0 | -5
COc1ccc(C)cc1-n1c(=O)c2ccccc2c2ccccc2c1=O | 1 | · | 315* | -2 | 236 | 2
CC(C)(C)c1ccccc1NC(=O)Nc1nc(C(N)Cc2ccc(F)cc2)cs1 (stereo not given) | -4 | · | · | · | · | ·
N#C[C@H]1C(O)C(O)c2ccccc2N1C(=O)c1ccccc1 (stereo not given in full) | 0 | 4 | -3 | 4.3* | 1 | ·
NNC(=O)c1sc(-c2ccc(Cl)cc2)cc1N | 0 | 48* | 26 | 2 | 23 | 0
CCN(CC)C(=O)c1cc(-c2ccc3c(c2)OCO3)on1 | 5 | 73* | 19 | 2 | 4 | -1
CCOC(=O)c1c(N)sc2c(NC(C)=O)cccc12 | 1 | 21 | -3 | -1 | -6 | -4
NC(=O)Cc1nc(-c2ccc(Br)cc2)cs1 | 2 | 3 | 10 | 0 | 7 | -1
Clc1ccc2c(NCc3ccccc3)ccnc2c1 | -3 | 9 | -13 | 0 | -14 | -2
CC12CCC(C1)C(C)(C)C2OC(=O)c1ccccc1C(=O)O (stereo not given) | -1 | -3 | -1 | 0 | 5 | -2
O=C(Nc1ccc2c(c1)OCO2)c1ccc2nc[nH]c2c1 | 2 | 62* | 19 | 2 | 5 | -1
CN(C)c1ccc(C(O)c2cc3ccccc3s2)cc1 (stereo not given) | -1 | · | · | 0 | · | ·
Cc1[nH]nc2c1C(c1cc(Br)cs1)C(C#N)=C(N)O2 (stereo not given) | 3 | 1 | 70* | -1 | 65 | -3
Cn1c(N=NC(=O)c2ccccc2)c(O)c2ccccc21 | 0 | 96* | 34 | -2 | 14 | 8
CC1(C)CC(NC(=O)c2ccccc2)CC(C)(C)N1 | 1 | 1 | 1 | 0 | 0 | -2
CCOc1ccc(CN(C)C(=O)CNC(=O)c2ccc3ccccc3c2)cc1OC | 1 | 3 | 84* | -1 | 21 | 5
Cc1cc(C)n2cc(CSc3nnc(SCc4cn5c(C)cc(C)nc5n4)s3)nc2n1 | · | · | · | · | · | 2
SMILES | FXN GAA850 act | AHR activator | HSF-1 act | NR0B1 inh | HSF1 inhib | HSP90 inh
Cc1ccc(-c2cc(=O)c3cc(F)ccc3[nH]2)cc1 | 4 | 22 | 18 | 3 | 6 | 2
O=C(CCn1nc(-c2ccccc2)ccc1=O)N1CCOCC1 | 2 | 8 | -12 | -1 | 0 | -5
COc1ccc(CN(C)C(=O)c2[nH]c(C)c(C(C)=O)c2C)c(OC)c1OC | -1 | 4 | -15 | -1 | -12 | 2
O=C(c1cccc(-c2nnc(-c3ccccc3)o2)c1)N1CCCCC1 | 3 | 1 | 57* | -1 | 40 | -3
N/C(=N\OC(=O)COc1ccc(Br)cc1Cl)c1cccnc1 | 4 | 16 | 60* | 1 | 31 | 4
Cc1onc(-c2ccccc2)c1C(=O)OCc1nnc(-c2ccccc2)o1 | 0 | 3 | ? | 1 | 25 | ·
